A selection: hits, their analogues and other compounds. The true share with any hit is near 4.2%.
TIM10 inh = growth inhibitors of isogenic TIM10 control yeast, primary screen, counter-screen for tim10-1 yeast inhibitor project, luminescence, uHTS; S. cerevisiae TIM10 strain growth, BacTiter-Glo luminescence, 24 h; inhibition, % at 10 µM; 330,000 tested, 1.4% active; AID 463195, 2010;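 active means inhibition of 40% or more at the single tested concentration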;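 further: wild-type TIM10 isogenic control strain grown at permissive 25 °C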
tim10-1 inh = growth inhibitors of tim10-1 mutant yeast, primary screen, luminescence, uHTS. 330,000 tested, 2.2% active. inhibition, % at 20 µM. S. cerevisiae tim10-1 ts strain growth, BacTiter-Glo, 24 h;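 active means inhibition of at least 40%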;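 further: mutant grown at 25 °C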
NALP1 inh = NALP1 inflammasome inhibitors in reconstituted yeast, colorimetric, S. cerevisiae, triplicate retest; S. cerevisiae NALP1/ASC/caspase-1 growth, X-gal OD620, 72 h; inhibition, % at 10 µM; 280,000 tested, 0.61% active; AID 2071, 2009; in the data active means inhibition mostly above about 24%, no sharp cut-off; inactive means mostly below about 32%
PfHsp90 set2 = growth inhibition of PfHsp90-expressing yeast, primary screen, antimalarial PfHsp90 inhibitor project, S. cerevisiae, BacTiter-Glo luminescence, single point, set 2 | BacTiter-Glo ATP, 48 h; yeast lacking PDR1 and PDR3 efflux regulators | inhibition, % at 9.4 µM | 310,000 tested, 0.32% active | AID 504621, 2011;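 active means every replicate shows inhibition above about 80%, whatever the replicate mean, limit read from the data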
NLRP3 yeast inh = NALP3 inflammasome inhibitors in reconstituted yeast, primary screen, luminescence, uHTS; Yeast reconstituted NLRP3/ASC/caspase-1, beta-gal luminescence, 24 h; inhibition, % at 10 µM; 330,000 tested, 0.39% active;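 active means inhibition of 50% or more; inactive means inhibition below 50%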
tim23-1 inh = growth inhibitors of tim23-1 mutant yeast, primary screen, luminescence, uHTS | S. cerevisiae tim23-1 growth, BacTiter-Glo luminescence, 24 h | inhibition, % at 20 µM | 330,000 tested, 1.3% active | AID 463212, 2010;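 active means growth inhibition of the mutant yeast at or above 50%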;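 further: temperature-sensitive mutant grown at 25 °C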
Numbers stand for hits; - = inactive; . = not tested or not shown.

SMILES	TIM10 inh	tim10-1 inh	NALP1 inh	PfHsp90 set2	NLRP3 yeast inh	tim23-1 inh
CC(C)=CCc1cc([C@@H]2CC(=O)c3ccc(O)c(CC=C(C)C)c3O2)ccc1O	-	-	.	-	-	-
COc1ccc(N(C(=O)c2ccco2)S(=O)(=O)c2cccc([N+](=O)[O-])c2)cc1	-	-	-	-	-	-
CC(=NNC(=S)N1CC2CCC(CC2)C1)c1ccncn1	.	.	.	111	.	.
CC12CC3(C)CC(C)(C1)CC(C(=O)NCc1cccnc1)(C2)C3	-	-	-	-	-	-
O=[N+]([O-])c1cccc(SSc2cccc([N+](=O)[O-])c2)c1	.	.	.	110	.	.
CCCCCOc1ccc(C(=O)CCC(=O)NNC(=O)c2ccncc2)cc1	-	-	.	.	-	-
COc1ccc(S(=O)(=O)N2CCC(C(=O)NCc3ccncc3)CC2)cc1Cl	-	-	-	-	-	-
Cc1cc2ncn(/N=C/c3ccc([N+](=O)[O-])s3)c2cc1C	.	.	59	-	.	.
NNC(=O)c1ccc(N2CCCCCC2)c([N+](=O)[O-])c1	-	-	-	-	-	-
NNC(=O)C12CC3CC(C1)CC(n1ncnn1)(C3)C2	-	-	-	-	-	-
CNC(=O)CSc1nnc(-c2cnccn2)n1C	-	-	26.0	-	-	-
CSc1nc2ccc(S(=O)(=O)NC3CCCCC3)cc2s1	-	-	-	104	-	-
O=[N+]([O-])c1ccc2nc(CCCc3nc4ccc([N+](=O)[O-])cc4[nH]3)[nH]c2c1	-	-	32	-	-	-
N#Cc1cc2c(cc1NC(=O)CCn1cnnn1)OCO2	-	-	36	-	-	-
CCOC(=O)c1[nH]c2ccccc2c1NC(=O)c1ccc2c(c1)OCO2	-	-	40	-	-	-
CN(C)C(CNS(=O)(=O)c1ccc2ccccc2c1)c1ccccc1 (stereo not given)	-	-	-	-	-	-
COc1ccc(-c2nnn(CC(=O)NC3CCCc4ccccc43)n2)cc1OC (stereo not given)	-	-	42	-	-	-
CC(C)N=c1scc(-c2cccs2)n1/N=C/c1ccc(O)c(O)c1O	-	-	-	106	-	-
N#C/C(=N\Nc1cccc(C(F)(F)F)c1)C(=O)c1ccsc1	-	-	40.3	-	-	-
CC(Oc1ccccc1)C(=O)OCC(=O)N1CC(=O)Nc2ccccc21 (stereo not given)	-	-	24	-	-	-
Cc1nnc(SCC(=O)O)o1	-	-	25.9	-	-	-
O=C(Nc1ccccc1)C1(c2ccccc2)CC1(Cl)Cl (stereo not given)	-	-	-	-	-	-
CSC(=NCCCN1CCOCC1)NS(=O)(=O)c1cccs1	-	-	32	-	-	-
CC1=NN(c2ccccc2)C(=O)/C1=C\C=C1\N(C)c2ccccc2C1(C)C	-	-	-	-	-	-
CC(=O)Nc1cccc(NC(=O)c2cc(-c3cccnc3)nc3ccc(Cl)cc23)c1	-	-	-	-	-	-
SMILES	TIM10 inh	tim10-1 inh	NALP1 inh	PfHsp90 set2	NLRP3 yeast inh	tim23-1 inh
N#Cc1ccccc1S(=O)(=O)N1CCN(CC(O)CN2CCOCC2)CC1 (stereo not given)	-	-	.	-	-	-
Cc1ccc(-c2nc(N)c3c(-c4ccc(C)cc4)nn(C(C)(C)C)c3n2)cc1	-	-	-	-	-	-
Nc1ncnc2c1ncn2[C@@H]1O[C@H](CNC(=O)[C@@H](N)C2CCCCC2)[C@@H](O)[C@H]1O	-	-	.	-	.	-
Cc1ccccc1Cn1cc(S(=O)(=O)c2ccc(C(C)C)cc2)c(=O)c2cc3c(cc21)OCO3	-	-	.	-	-	-
Cn1c(-c2ccc(C=O)s2)nc2c3ccccc3c3ccccc3c21	-	-	32.0	.	-	-
O=C(NNC1=C(C(=O)C(F)(F)F)CCC1)c1ccc(Br)cc1	-	-	-	130	-	-
COc1cc(OC)cc(C(=O)Nc2nnc(NC(=S)Nc3ccccc3)s2)c1	-	-	-	-	-	-
CCOC(=O)C1CCCN(C(=O)CCn2nnnc2CN2CCOCC2)C1 (stereo not given)	-	-	35	-	-	-
COc1ccc(-c2nnc(C)c3nocc23)cc1	-	-	-	-	-	-
Cc1cc(-c2cc(-c3ccc(Cl)cc3)nc(N)c2C#N)co1	-	-	-	122	-	-
O=C(N1CCOCC1)N1CCc2ccccc21	-	-	-	-	-	-
COc1ccccc1N1CCN(C(=O)CSc2nc(N)cc(=O)[nH]2)CC1	-	-	41	-	-	-
CCOc1ccc2nc(N3CCCC(C(=O)N4CCN(CC)CC4)C3)sc2c1 (stereo not given)	-	-	34	-	-	-
COCCN(CCOC)C(=O)CSc1ccc(S(=O)(=O)N2CCN(C)CC2)cn1	-	-	.	.	-	-
COc1cc2c(cc1OC)CN(CC(=O)Nc1cccc(C(F)(F)F)c1)CC2	-	-	-	-	-	-
S=C(Nc1ccccc1Cl)N(CCCN1CCOCC1)Cc1ccccn1	-	-	-	-	-	-
CCOc1ccc2c(c1)C(c1cccs1)=NNC(c1cccnc1)=N2	-	-	30	-	-	-
Cc1ccc(S(=O)(=O)N[C@@H](C)C(=O)N2CCC(C(=O)N[C@@H](Cc3ccccc3)C(=O)O)CC2)cc1	-	-	-	-	-	-
O=C(Nc1nncs1)c1cc(-c2ccncc2)nc2ccc(Cl)cc12	-	-	27	-	-	-
COc1ccccc1NC(=S)N(Cc1ccccc1)Cc1ccccn1	-	-	-	-	-	-
Cc1ccc(S(=O)(=O)NNC(=O)C2COc3ccccc3O2)cc1C (stereo not given)	-	-	40	-	-	-
COc1ccc(S(=O)(=O)N2CCCCCC2)cc1C(=O)N1CCN(c2ccccc2C)CC1	-	-	.	-	-	-
CC1CCCC(C)N1C(=O)COC(=O)c1cc(F)c(F)cc1Cl (stereo not given)	-	-	.	-	-	-
CC(=O)c1ccc(NC(=O)CCCN2C(=O)COc3ccc(C)cc32)cc1	-	-	-	-	-	-
COc1ccc(O)c(/C=N/NC(=O)c2cc(=O)[nH]c3ccccc23)c1	-	-	44.9	-	-	-
Cc1c(CBr)[n+](=O)c2c(n1[O-])C(Br)CCC2Br (stereo not given)	-	-	42	-	-	-
CCOCCCNC1=C(Cl)C(=O)c2ccccc2C1=O	-	-	-	107	-	-
O=C(NCC(O)c1ccccc1)c1ccc(Cl)c(S(=O)(=O)N2CCCCC2)c1 (stereo not given)	-	-	-	-	-	-
COc1ccccc1-c1sc2cc3c(cc2c1-c1ccc(O)cc1)OCO3	-	-	.	107	-	-

Screening results (PubChem BioAssay)
